In PubChem BioAssay (EPA / NIEHS):
Calls of active or inactive are those of the source. The calls were made as follows: active = hit-call score of the fitted dose curve at least 0.9, where 1 is the maximum; inactive = score below 0.9.

Legend:
[1] = ATG_ISRE_CIS: Attagene CIS-FACTORIAL HepG2 Assay for human Interferon Regulatory Factor 1 (IRF1) binding to an Interferon-Stimulated Response Element (ISRE) (AID 2282948); details: HepG2 ISRE cis-reporter (Attagene), mRNA transcription readout; actives raise or lower the signal
How it was run: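 Read-out: fluorescent RT-PCR products resolved by capillary electrophoresis, reporting endogenous transcription factor activity via ISRE-driven reporter mRNA in transfected HepG2 cells dosed for 24 h; gain or loss fitted relative to DMSO.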

[2] = ATG_M_32_CIS: Attagene CIS-FACTORIAL HepG2 Assay for M32 Transcription Factor (Internal Marker) (AID 2282949); details: HepG2 Attagene cis-factorial M32 reporter, mRNA; actives raise or lower the signal;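 also: background control marker of the multiplexed CIS panel rather than a real target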
How it was run: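 Transient MRTU transfection of HepG2; 24 h compound treatment; TriZol RNA, oligo(dT) RT, reporter PCR, 6-FAM primer extension, HpaI cut, CE. Gain/loss of signal vs DMSO.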

[3] = ATG_M_06_CIS: Attagene CIS-FACTORIAL HepG2 Assay for M06 Transcription Factor (Internal Marker) (AID 2282950); details: HepG2 Attagene CIS-FACTORIAL M06 internal marker reporter; actives raise or lower the signal
How it was run: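 One of many multiplexed endpoints: HepG2 reporter mRNA after 24 h dosing, detected by RT-PCR and capillary electrophoresis fluorescence; gain or loss of signal analysed against DMSO.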

[4] = molecular target: Hypoxia-inducible factor 1-alpha (Homo sapiens) (UniProt Q16665); experiment: ATG_HIF1a_CIS: Attagene CIS-FACTORIAL HepG2 Assay for human Hypoxia Inducible Factor 1 (HIF1A) (AID 2282951); details: HepG2 Attagene cis-factorial HIF1a reporter transcription; actives raise or lower the signal
Hypoxia-inducible factor 1-alpha (Homo sapiens), sequence (Q16665 whole entry, looked up): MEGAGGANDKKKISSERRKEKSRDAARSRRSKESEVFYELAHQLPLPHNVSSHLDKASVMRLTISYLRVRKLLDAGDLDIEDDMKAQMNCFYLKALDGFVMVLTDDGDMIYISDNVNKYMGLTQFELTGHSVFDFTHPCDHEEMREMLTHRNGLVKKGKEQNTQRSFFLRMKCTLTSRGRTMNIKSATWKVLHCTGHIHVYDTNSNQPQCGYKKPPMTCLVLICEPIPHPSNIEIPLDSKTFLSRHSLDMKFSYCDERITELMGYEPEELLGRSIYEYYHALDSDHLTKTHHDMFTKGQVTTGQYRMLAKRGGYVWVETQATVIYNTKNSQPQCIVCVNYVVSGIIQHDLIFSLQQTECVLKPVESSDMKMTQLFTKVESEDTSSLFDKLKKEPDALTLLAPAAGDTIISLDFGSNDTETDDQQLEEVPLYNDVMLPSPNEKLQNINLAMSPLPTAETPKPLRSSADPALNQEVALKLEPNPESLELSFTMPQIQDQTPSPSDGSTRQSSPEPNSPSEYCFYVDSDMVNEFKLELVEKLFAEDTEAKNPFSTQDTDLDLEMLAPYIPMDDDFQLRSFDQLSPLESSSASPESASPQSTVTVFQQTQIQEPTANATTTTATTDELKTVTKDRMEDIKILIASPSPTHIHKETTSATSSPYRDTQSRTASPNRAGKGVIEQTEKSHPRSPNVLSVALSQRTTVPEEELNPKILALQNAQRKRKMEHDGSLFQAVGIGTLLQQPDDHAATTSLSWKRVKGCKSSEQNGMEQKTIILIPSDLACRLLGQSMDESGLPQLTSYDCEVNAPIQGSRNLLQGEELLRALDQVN
How it was run: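 HepG2 cells transiently transfected with multiplexed cis-promoter reporter units; reporter mRNA read 24 h after dosing by RT-PCR, 6-FAM primer-extension labelling, HpaI digestion and capillary electrophoresis. Bidirectional fit versus DMSO baseline.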

[5] = molecular target: Heat shock factor protein 1 (Homo sapiens) (UniProt Q00613); experiment: ATG_HSE_CIS: Attagene CIS-FACTORIAL HepG2 Assay for human Heat Shock Transcription Factor 1 (HSE) (AID 2282953); details: HepG2 HSE cis-reporter, Attagene RNA transcription; actives raise or lower the signal
Heat shock factor protein 1 (Homo sapiens), sequence (Q00613 whole entry, looked up): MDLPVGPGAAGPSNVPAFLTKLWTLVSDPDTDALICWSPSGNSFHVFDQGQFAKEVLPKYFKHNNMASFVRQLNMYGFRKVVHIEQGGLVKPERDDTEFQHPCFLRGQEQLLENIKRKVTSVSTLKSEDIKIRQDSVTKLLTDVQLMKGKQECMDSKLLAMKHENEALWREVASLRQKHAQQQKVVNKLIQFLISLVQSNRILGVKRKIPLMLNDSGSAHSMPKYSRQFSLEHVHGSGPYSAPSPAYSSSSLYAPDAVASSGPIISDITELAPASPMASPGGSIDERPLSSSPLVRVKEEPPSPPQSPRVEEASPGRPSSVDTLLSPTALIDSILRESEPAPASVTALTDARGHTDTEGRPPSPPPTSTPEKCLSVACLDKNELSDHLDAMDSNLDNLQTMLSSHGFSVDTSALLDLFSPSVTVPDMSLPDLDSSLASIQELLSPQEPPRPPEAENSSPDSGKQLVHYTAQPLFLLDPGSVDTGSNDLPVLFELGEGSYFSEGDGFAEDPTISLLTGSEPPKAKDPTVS
How it was run: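 Using HepG2 with transfected cis-driven reporter constructs, compound effects on endogenous factor activity are scored as reporter mRNA change at 24 h. Detection: RT-PCR, HpaI digestion, capillary electrophoresis; bidirectional fitting to DMSO.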

[6] = ATG_MRE_CIS: Attagene CIS-FACTORIAL HepG2 Assay for human Metal Responsive Element (MRE) (AID 2282954); details: HepG2 MRE cis-reporter transcription, Attagene multiplex; actives raise or lower the signal
How it was run: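 Multiplexed cis-reporter assay in human HepG2 liver cells, 24 h incubation with test chemical. Reporter transcripts measured by RT-PCR and capillary electrophoresis; values from bidirectional curve fitting versus DMSO.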

[7] = ATG_PBREM_CIS: Attagene CIS-FACTORIAL HepG2 Assay for human Phenobarbital-responsive Enhancer Module (PBREM) (AID 2282955); details: HepG2 PBREM cis-reporter, Attagene multiplexed transcription; actives raise or lower the signal
How it was run: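 HepG2 cells transiently transfected with multiple cis-regulated reporter transcription units; endogenous factor activity at the PBREM element measured as reporter mRNA 24 h after dosing, via RT-PCR and capillary electrophoresis of fluorescent fragments; bidirectional fitting versus DMSO.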

[8] = molecular target: Paired box protein Pax-6 (Homo sapiens) (UniProt P26367); experiment: ATG_Pax6_CIS: Attagene CIS-FACTORIAL HepG2 Assay for human Paired Box 6 (PAX6) (AID 2282956); details: HepG2 CIS-FACTORIAL PAX6 reporter transcription, RNA readout; actives raise or lower the signal
Paired box protein Pax-6 (Homo sapiens), sequence (P26367 whole entry, looked up): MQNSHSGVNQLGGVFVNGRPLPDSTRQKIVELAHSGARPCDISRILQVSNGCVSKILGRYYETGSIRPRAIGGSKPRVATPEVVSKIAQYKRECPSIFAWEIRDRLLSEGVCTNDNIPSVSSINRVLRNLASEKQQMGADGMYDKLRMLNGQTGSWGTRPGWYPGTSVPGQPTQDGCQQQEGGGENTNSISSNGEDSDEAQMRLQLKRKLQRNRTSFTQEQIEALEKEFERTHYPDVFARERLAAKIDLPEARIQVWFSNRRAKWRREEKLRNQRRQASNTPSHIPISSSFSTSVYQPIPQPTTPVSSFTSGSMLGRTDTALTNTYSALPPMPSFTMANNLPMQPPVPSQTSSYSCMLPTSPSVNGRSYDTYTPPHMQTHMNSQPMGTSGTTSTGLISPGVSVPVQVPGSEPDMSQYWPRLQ
How it was run: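 Readout: reporter transcript fluorescence after RT-PCR and capillary electrophoresis. Cells: HepG2, transiently transfected with cis-regulated MRTUs. Exposure 24 h. Gain or loss of signal fitted bidirectionally relative to DMSO.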

[9] = ATG_PXRE_CIS: Attagene CIS-FACTORIAL HepG2 Assay for human Pregnane X Receptor Element (PXRE) (AID 2282957); details: HepG2 Attagene CIS-FACTORIAL PXRE reporter, mRNA; actives raise or lower the signal
How it was run: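 Endogenous transcription factor activity in HepG2 was gauged through induction of reporter mRNA driven by a cis-regulating promoter element, sampled 24 h post-treatment. Activity was fitted in both directions against DMSO negative control.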

[10] = ATG_PPRE_CIS: Attagene CIS-FACTORIAL HepG2 Assay for human Peroxisome Proliferator-activated Response Element (PPRE) (AID 2282958); details: HepG2 PPRE cis-element reporter, Attagene transcription factor profiling; actives raise or lower the signal
How it was run: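 HepG2 cells transiently transfected with multiplexed cis-element reporter units measure endogenous transcription factor activity. After 24 h compound exposure, reporter mRNA is quantified by RT-PCR, 6-FAM labeling, HpaI digestion and capillary electrophoresis; bidirectional fits are made against DMSO baseline.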

[11] = ATG_RORE_CIS: Attagene CIS-FACTORIAL HepG2 Assay for human RAR-related Orphan Receptor Element (RORE) (AID 2282959); details: HepG2 Attagene cis-factorial RORE reporter, mRNA; actives raise or lower the signal
How it was run: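 HepG2 cells transiently transfected with multiple cis-element reporter transcription units, exposed to chemical for 24 h. Reporter mRNA quantified by RT-PCR, 6-FAM primer-extension labeling, HpaI digestion and capillary electrophoresis; bidirectional fit versus DMSO baseline.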

[12] = molecular target: Transcription factor Sp1 (Homo sapiens) (UniProt P08047); experiment: ATG_Sp1_CIS: Attagene CIS-FACTORIAL HepG2 Assay for human Specificity Protein 1 (Sp1) (AID 2282961); details: HepG2 Sp1 cis-reporter transcription, actives raise or lower the signal
Transcription factor Sp1 (Homo sapiens), sequence (P08047 whole entry, looked up): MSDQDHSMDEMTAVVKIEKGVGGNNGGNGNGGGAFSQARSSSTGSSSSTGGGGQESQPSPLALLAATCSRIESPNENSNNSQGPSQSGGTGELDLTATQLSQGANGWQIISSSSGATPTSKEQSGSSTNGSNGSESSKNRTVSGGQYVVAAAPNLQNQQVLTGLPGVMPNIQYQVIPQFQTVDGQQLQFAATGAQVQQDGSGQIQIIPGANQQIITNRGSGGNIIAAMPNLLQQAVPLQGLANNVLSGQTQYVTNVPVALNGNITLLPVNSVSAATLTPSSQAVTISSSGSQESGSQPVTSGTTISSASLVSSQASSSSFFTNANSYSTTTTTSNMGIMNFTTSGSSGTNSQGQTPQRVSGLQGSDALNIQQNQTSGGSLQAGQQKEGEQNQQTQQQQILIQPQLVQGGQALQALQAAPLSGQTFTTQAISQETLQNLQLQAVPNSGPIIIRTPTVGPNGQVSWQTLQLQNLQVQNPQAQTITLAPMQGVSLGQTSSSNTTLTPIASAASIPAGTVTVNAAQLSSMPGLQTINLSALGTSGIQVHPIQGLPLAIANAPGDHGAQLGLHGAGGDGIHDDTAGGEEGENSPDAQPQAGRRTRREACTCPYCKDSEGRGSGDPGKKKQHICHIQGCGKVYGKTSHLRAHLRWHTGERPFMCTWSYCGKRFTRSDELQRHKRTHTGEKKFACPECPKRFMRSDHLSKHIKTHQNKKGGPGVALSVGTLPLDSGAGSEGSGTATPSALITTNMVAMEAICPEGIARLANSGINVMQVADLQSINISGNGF
How it was run: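 HepG2 cells transiently transfected with multiple reporter transcription units driven by cis-regulatory elements; Sp1-responsive reporter mRNA measured 24 h after dosing by RT-PCR and capillary electrophoresis fluorescence, fitted bidirectionally against DMSO baseline.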

[13] = ATG_SREBP_CIS: Attagene CIS-FACTORIAL HepG2 Assay for human Sterol Regulatory Element Binding (SREBP) (AID 2282962); details: HepG2 Attagene cis-factorial SREBP reporter, mRNA; actives raise or lower the signal
How it was run: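 Readout: fluorescent reporter-transcript peaks resolved by capillary electrophoresis after RT-PCR. Cells were human HepG2 carrying transfected cis-promoter reporter constructs, dosed for 24 h. Gain or loss of signal was fitted against DMSO controls.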

[14] = molecular target: Signal transducer and activator of transcription 3 (Homo sapiens) (UniProt P40763); experiment: ATG_STAT3_CIS: Attagene CIS-FACTORIAL HepG2 Assay for human Signal Transducer and Activator of Transcription 3 (STAT3) (AID 2282963); details: HepG2, Attagene cis-factorial STAT3 reporter transcription; actives raise or lower the signal
Signal transducer and activator of transcription 3 (Homo sapiens), sequence (P40763 whole entry, looked up): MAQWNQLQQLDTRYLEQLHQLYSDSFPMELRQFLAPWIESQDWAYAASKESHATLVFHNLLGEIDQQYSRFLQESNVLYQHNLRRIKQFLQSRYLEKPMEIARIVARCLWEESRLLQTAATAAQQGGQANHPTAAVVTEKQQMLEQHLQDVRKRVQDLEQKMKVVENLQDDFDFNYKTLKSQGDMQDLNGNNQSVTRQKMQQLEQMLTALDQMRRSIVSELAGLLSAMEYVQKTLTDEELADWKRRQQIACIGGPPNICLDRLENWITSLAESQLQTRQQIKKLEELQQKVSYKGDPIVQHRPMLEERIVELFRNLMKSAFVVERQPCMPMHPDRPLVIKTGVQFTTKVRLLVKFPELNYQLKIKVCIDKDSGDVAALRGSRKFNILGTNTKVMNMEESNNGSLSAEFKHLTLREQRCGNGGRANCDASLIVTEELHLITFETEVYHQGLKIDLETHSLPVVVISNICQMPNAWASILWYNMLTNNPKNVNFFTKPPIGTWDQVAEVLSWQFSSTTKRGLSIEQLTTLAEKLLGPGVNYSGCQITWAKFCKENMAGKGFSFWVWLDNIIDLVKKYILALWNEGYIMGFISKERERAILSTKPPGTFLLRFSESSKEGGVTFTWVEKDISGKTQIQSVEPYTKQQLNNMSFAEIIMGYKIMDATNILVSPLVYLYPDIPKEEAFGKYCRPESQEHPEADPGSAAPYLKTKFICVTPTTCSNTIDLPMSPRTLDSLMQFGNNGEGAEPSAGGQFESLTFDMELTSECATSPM
How it was run: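 Cis-factorial format: endogenous transcription factors in HepG2 drive transfected reporter units. After 24 h treatment, reporter RNA was reverse-transcribed, amplified, FAM-labelled and HpaI-digested before CE analysis; activity scored in both directions against DMSO.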

[15] = ATG_TA_CIS: Attagene CIS-FACTORIAL HepG2 Assay for human TA Basal Promoter (AID 2282964); details: HepG2 Attagene CIS-factorial TA basal promoter reporter; actives raise or lower the signal
How it was run: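 Transient MRTU transfection of HepG2 preceded 24 h compound exposure. Reporter mRNA levels were then read by RT-PCR with capillary electrophoresis, and this background-control endpoint was fitted bidirectionally to DMSO.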

[16] = ATG_TCF_b_cat_CIS: Attagene CIS-FACTORIAL HepG2 Assay for human T-Cell-Factor with beta-catenin (TCF/b-cat) (AID 2282965); details: HepG2 TCF/beta-catenin cis-reporter transcription, actives raise or lower the signal
How it was run: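 Measured: reporter mRNA in HepG2 transiently transfected with cis-promoter reporter units, 24 h after chemical addition. Fitting was bidirectional, DMSO as negative control.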

[17] = ATG_TAL_CIS: Attagene CIS-FACTORIAL HepG2 Assay for human TAL Basal Promoter (AID 2282966); details: HepG2 Attagene cis-factorial TAL promoter reporter; actives raise or lower the signal;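 also: background control endpoint measuring basal TAL promoter reporter mRNA not a specific factor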
How it was run: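 Endogenous transcription-factor activity is sensed in HepG2 cells through transfected cis-promoter reporter constructs. After 24 h dosing, reporter transcripts are quantified by RT-PCR and capillary electrophoresis. Gain or loss of signal is fitted relative to DMSO.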

[18] = molecular target: Hepatocyte nuclear factor 6 (Homo sapiens) (UniProt Q9UBC0); experiment: ATG_HNF6_CIS: Attagene CIS-FACTORIAL HepG2 Assay for human Hepatocyte Nuclear Factor 6 (HNF6) (AID 2282952); details: HepG2 Attagene cis-factorial HNF6 reporter transcription; actives raise or lower the signal
Hepatocyte nuclear factor 6 (Homo sapiens), sequence (Q9UBC0 whole entry, looked up): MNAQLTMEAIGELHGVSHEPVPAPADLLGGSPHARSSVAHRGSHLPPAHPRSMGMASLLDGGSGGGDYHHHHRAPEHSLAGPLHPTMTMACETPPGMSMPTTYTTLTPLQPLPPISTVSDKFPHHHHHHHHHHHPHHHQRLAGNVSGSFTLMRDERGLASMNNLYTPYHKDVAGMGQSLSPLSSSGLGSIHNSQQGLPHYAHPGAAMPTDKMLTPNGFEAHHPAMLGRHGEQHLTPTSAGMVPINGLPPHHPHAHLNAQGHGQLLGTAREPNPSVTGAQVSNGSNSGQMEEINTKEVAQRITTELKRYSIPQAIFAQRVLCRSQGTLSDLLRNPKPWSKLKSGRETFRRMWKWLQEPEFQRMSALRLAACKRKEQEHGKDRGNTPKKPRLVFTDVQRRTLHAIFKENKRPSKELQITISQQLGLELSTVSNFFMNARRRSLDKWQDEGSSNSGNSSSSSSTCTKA
How it was run: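 Endogenous transcription factor activity in human HepG2 liver cells was captured through cis-regulated reporter constructs. After 24 h treatment, reporter mRNA was measured by RT-PCR with capillary electrophoresis, and activity was fitted in both directions relative to DMSO.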

[19] = ATG_Sox_CIS: Attagene CIS-FACTORIAL HepG2 Assay for human SRY-box transcription factor (SOX) (AID 2282960); details: HepG2 Attagene cis-factorial SOX reporter, mRNA; actives raise or lower the signal
How it was run: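 HepG2 cells transiently transfected with cis-element-driven multiple reporter transcription units, dosed 24 h; reporter mRNA measured by RT-PCR, FAM labelling, HpaI digestion and capillary electrophoresis. Bidirectional fit versus DMSO baseline.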

[20] = ATG_GRE_CIS: Attagene CIS-FACTORIAL HepG2 Assay for human Glucocorticoid Response Elements (GRE) (AID 2282947); details: HepG2 GRE cis-reporter, Attagene multiplex mRNA; actives raise or lower the signal
How it was run: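 Multiplexed cis-reporter mRNA induction, HepG2, 24 h post-dose. RT-PCR, FAM-labelled, HpaI-digested amplicons by CE. Bidirectional fit vs DMSO.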

Measured: AC50

CC(C)CCCCCCOC(=O)c1ccc(C(=O)OCCCCCCC(C)C)c(C(=O)OCCCCCCC(C)C)c1
inactive: [1] | [2] | [3] | [4] | [5] | [6] | [7] | [8] | [9] | [10] | [11] | [12] | [13] | [14] | [15] | [16] | [17]

O=C(NS(=O)(=O)/C=C/c1ccccc1)c1ccc(F)cc1Cl
active: [9] 34.9 µM
inactive: [1] | [2] | [3] | [18] | [5] | [6] | [7] | [8] | [10] | [11] | [12] | [13] | [14] | [15] | [16] | [17]

CCCCCCCCCCCCCCCO
inactive: [1] | [2] | [3] | [18] | [5] | [6] | [8] | [9] | [10] | [11] | [19] | [12] | [13] | [14] | [15] | [16] | [17]

CC(C)=CCC/C(C)=C\CO
active: [9] 7.34 µM
inactive: [20] | [1] | [2] | [3] | [6] | [8] | [11] | [19] | [12] | [13] | [14] | [15] | [16] | [17]
